Experimental data published in PubChem BioAssay AID2129 (The Scripps Research Institute Molecular Screening Center, 2009).
Among all 320,000 compounds or so, about 2,200 (0.69%) were called active. The sample as a whole holds a higher share of actives than the screen did. A number with no mark means an inactive call.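 The calls were made as follows: active = inhibition above the mean of all tested compounds plus 3 SD, cutoff set per campaign (cut at about 30% in these data); inactive = the rest.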

biological target: Bcl-2-like protein 1 (Homo sapiens) (UniProt Q07817); experiment: inhibitors of human Bcl-xL, primary screen, biochemical, fluorescence polarization, HTS (AID 2129); conditions: GST-Bcl-xL / FITC-Bim BH3 peptide fluorescence polarization; at 10.9 µM; stronger effect = higher value;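 also: 0% = DMSO wells and 100% = unlabeled Bim-BH3 peptide competitor; inhibitors lower millipolarization by displacing the labeled peptide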
Sequence (Q07817 whole entry, looked up): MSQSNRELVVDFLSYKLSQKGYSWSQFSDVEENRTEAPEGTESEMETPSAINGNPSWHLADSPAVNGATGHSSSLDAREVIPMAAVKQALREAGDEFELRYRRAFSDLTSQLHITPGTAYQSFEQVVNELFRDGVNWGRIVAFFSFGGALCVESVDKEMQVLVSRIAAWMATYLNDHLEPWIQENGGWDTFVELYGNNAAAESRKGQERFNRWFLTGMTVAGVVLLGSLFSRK

Going from `COCCNc1nc2nonc2nc1N(C)Cc1ccc(C)cc1` to `CCOCCCNc1nc(-c2ccccc2)nc2ccccc12`, the inhibition rises from 0.5% to 1.72%.

Compared with `CCOc1ccc(C2=CC(c3ccccc3)n3ncnc3N2)cc1` (stereo not drawn), `CC1=C(C(=O)OCc2ccccc2)C(c2ccco2)n2ncnc2N1` (stereo not drawn) is lower in inhibition: 14.6% for the first, 1.01% for the second.

Compared with `CCC(C)NC(=O)/C=C/c1ccc(S(=O)(=O)NCc2ccco2)cc1` (stereo not drawn), `Cc1ccc(S(=O)(=O)NNC(=O)/C=C/c2cccc(F)c2)cc1` is higher in inhibition: 3.42% for the first, 6.57% for the second.

Compared with `Cc1ccc(O)c(-c2cc(C(=O)Nc3c(C)n(C)n(-c4ccccc4)c3=O)[nH]n2)c1`, `Cc1ccnc(NC(=O)CNC(=O)c2ccccc2)c1` is lower in inhibition: 2.52% for the first, -1.9% for the second.

Going from `CC(=O)Nc1ccc(NC(=O)CSC2=NS(=O)(=O)c3ccccc3N2)cc1` to `Cc1ccc(SCC(=O)NNC(=O)c2ccc(S(C)(=O)=O)cc2)cc1`, the inhibition rises from 1.27% to 1.39%.

Going from `COc1ccccc1CCNC(=O)c1c(C)nn(CC(C)C)c1Cl` to `Cc1ccc2c(Cl)c(C(=O)NCCCn3ccnc3)sc2c1`, the inhibition rises from 3.1% to 6.22%.

Compared with `CC(=O)C1=C(C)NC(C)=C(C(C)=O)C1c1cn(-c2ccccc2)nc1-c1cccs1`, `CC1CC(c2ccccc2)n2nc(NC(=O)c3cccs3)nc2N1` (stereo not drawn) is higher in inhibition: -1.97% for the first, 3.43% for the second.

First: CC1CCN(Cc2nc3c(c(=O)n(C)c(=O)n3C)n2CCc2ccccc2)CC1
Second: C/C(Cl)=C\Cn1c(Nc2cccc(C)c2)nc2c1c(=O)n(C)c(=O)n2C
The inhibition of the first is lower: -4.09% for the first, 3.4% for the second.

Compared with `CC(C)(C)CC(C)(C)NCC(O)COCCOc1ccc(Br)cc1` (stereo not drawn), `CCCCCCNS(=O)(=O)c1ccccc1Br` is lower in inhibition: -1.57% for the first, -2.11% for the second.

Compared with `Cc1ccsc1CNn1cnnc1SCc1ccccc1F`, `Cc1cc(-c2csc(N)n2)c(C)n1Cc1ccccc1` is higher in inhibition: -10.8% for the first, 11.3% for the second.

Compared with `Cc1c(C)c(C)c2[nH]c(=S)[nH]c2c1C`, `Cc1cc2c(C)nc(N/N=C/c3ccccc3)nc2o1` is higher in inhibition: -44% for the first, 2.89% for the second.

First: CC1CC(C)CN(S(=O)(=O)c2cccc3nonc23)C1 (stereo not drawn)
Second: COC(=O)c1cccc(N2C(=O)C3C4C=CC(CC4)C3C2=O)c1 (stereo not drawn)
The inhibition of the first is higher: 3.55% for the first, 2.84% for the second.

Going from `CC(=O)N1CCc2c(sc(NC(=O)CCS(=O)(=O)c3ccc(C)cc3)c2C(N)=O)C1` to `CCN(CC)S(=O)(=O)c1ccc(N2CCN(C)CC2)c(NC(=O)Nc2ccccc2F)c1`, the inhibition falls from 6.13% to 5.12%.

Compared with `CSc1nc2ccccc2cc1/C=C(\C#N)c1ccc(Cl)cc1Cl`, `COc1ccc(CN2CCn3ncc(C(=O)Nc4ccc(Cl)cc4Cl)c3C2=O)cc1` is higher in inhibition: 1.93% for the first, 2.02% for the second.

Going from `Cc1ccc(C(=O)N2CCCC2)c(F)c1F` to `Cc1ccc(NC2CCCN(C(=O)CCC3(C)CC3)C2)cc1C` (stereo not drawn), the inhibition falls from 8.05% to 4.16%.

Compared with `Oc1ccc(C2Nc3cccc4cccc(c34)N2)cc1`, `COc1cccc(C2Nc3cccc4cccc(c34)N2)c1` is higher in inhibition: 15.2% for the first, 20.6% for the second.

First: COc1cc(SC)ccc1C(=O)Nc1cc(C)ccn1
Second: COc1ccccc1C(=O)N/C(=C/c1ccc2c(c1)OCO2)C(=O)Nc1cccc(C(=O)O)c1
The inhibition of the first is lower: -0.05% for the first, 8.09% for the second.

Compared with `CCOC(=O)/C(=C\c1ccc([N+](=O)[O-])cc1)C(=O)c1cc(C(C)=O)c(Nc2ccccc2)s1`, `O=c1cc(CO)oc(C(Nc2cccc([N+](=O)[O-])c2)c2ccccn2)c1O` (stereo not drawn) is higher in inhibition: 1.23% for the first, 13.9% for the second.

First: O=C1c2ccccc2C(=O)c2c1cccc2N1CCN(Cc2ccccc2)CC1
Second: O=C1c2ccccc2C(=O)c2c1cccc2N1CCN(C/C=C/c2ccccc2)CC1
The inhibition of the first is lower: 7.24% for the first, 20.9% for the second.

Compared with `Cc1ccc(CNC(=O)CC(NC(=O)c2ccccc2)c2ccccc2)cc1` (stereo not drawn), `CC(=O)c1ccc(-c2ccc(Cn3c(C)nc4cc(N)c(C)nc43)cc2)cc1` is higher in inhibition: -7.73% for the first, -0.35% for the second.

Going from `CN(C)[C@@H]1C(=O)C(C(N)=O)=C(O)[C@@]2(O)C(=O)C3=C(O)c4c(O)ccc(Cl)c4[C@@H](O)[C@H]3C[C@@H]12` to `CC(=O)C[C@@H](O)CC(=O)[C@H]1OC(=O)CCCCCCc2ccccc21`, the inhibition falls from 15.2% to 0.52%.

First: Cc1cc(F)ccc1N1CCC(N2CCN(C)C(CCO)C2)CC1 (stereo not drawn)
Second: CC[C@]1(O)CC2CN(CCc3c([nH]c4ccccc34)[C@@](C(=O)OC)(c3cc4c(cc3OC)N(C=O)[C@H]3[C@@](O)(C(=O)OC)[C@H](OC(C)=O)[C@]5(CC)C=CCN6CC[C@]43[C@@H]65)C2)C1 (stereo partly drawn)
The inhibition of the first is lower: 8.78% for the first, 15% for the second.

Compared with `COc1ccccc1CNS(=O)(=O)c1ccc2c(c1)NC(=O)CS2`, `O=[N+]([O-])c1ccc(F)cc1Oc1nc(-c2cccnc2)nc2ccccc12` is higher in inhibition: -2.44% for the first, 3.63% for the second.

`FC(F)(F)c1cccc(Nc2ncnc3ccccc23)c1` was tested, and the inhibition was -2.73%.

For `COCCNc1nc2nonc2nc1N1CCCC1c1nccs1` (stereo not drawn), the inhibition was 31.5% (active).
`CC[N+](C)(CC)CCC[n+]1c(-c2ccccc2)c2cc(N)ccc2c2ccc(N)cc21` was tested, and the inhibition was 123% (active).
With `O=c1[nH]c(=S)[nH]c2[nH]c(=S)[nH]c12` the inhibition was 44% (active).
With `Cc1ccc(C2Nc3cccc4cccc(c34)N2)cc1` the inhibition was 31.7% (active).
In the case of `Cc1ccnc(NC(=O)c2ccoc2C)c1`, the inhibition is reported as 32.4% (active).
`O=C1c2ccccc2C(=O)c2c1cccc2N1CCN(CCO)CC1` was tested, and the inhibition was 60% (active).
In the case of `CCCC1OC23CCCCC2C(C#N)(C#N)C1(C#N)C(=N)O3` (stereo not drawn), the inhibition is reported as 82.8% (active).
In the case of `C=C1c2c(Cl)ccc(O)c2C(O)=C2C(=O)[C@]3(O)C(O)=C(C(N)=O)C(=O)[C@@H](N(C)C)[C@@H]3[C@@H](O)C12` (stereo partly drawn), the inhibition is reported as 31.6% (active).
`COc1ccc(Nc2nc(-c3cccnc3)nc3ccccc23)cn1` was tested, and the inhibition was 118% (active).
For `CC[C@]1(O)C[C@@H]2CN(CCc3c([nH]c4ccccc34)[C@@](C(=O)OC)(c3cc4c(cc3OC)N(C)[C@H]3[C@@](O)(C(=O)OC)[C@H](OC(C)=O)[C@]5(CC)C=CCN6CC[C@]43[C@@H]65)C2)C1`, the inhibition was 105% (active).
For `O=c1cc(CO)oc(C(Nc2cccc(C(F)(F)F)c2)c2ccccn2)c1O` (stereo not drawn), the inhibition was 33.9% (active).
